# According to PubChem BioAssay (NCATS):
# Where “and” joins values, the source holds several entries; their conditions need not be identical. Equal entries are not always repeated. Results filed as inconclusive are left out. Entries that show only a call come without a potency. Values without a mark were called inactive. Calls of active or inactive are those of the source. The call rests on the fitted dose curve; in most records, active means well fitted inhibition curve with a large enough effect; inconclusive means small, poorly fitted or top-dose-only effect; inactive means flat fitted curve, though single readings scatter.
# What was measured:
# TAB113 = assay: qHTS profiling for inhibitors of Plasmodium falciparum proliferation (AID 504749); conditions: P. falciparum in erythrocytes, SYBR Green DNA, 72 h; series mostly up to 28.7 µM
# Procedure, shortened: (§1)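 P. falciparum-infected erythrocytes (0.3% parasitemia, 2.5% hematocrit) incubated with compound 72 h at 37 C, 5% CO2. Parasite DNA detected by SYBR Green after lysis, overnight at room temperature; normalised to 0.29 uM artemisinin and DMSO.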
# TAB165 = assay: as above; conditions: P. falciparum in erythrocytes, SYBR Green DNA, 72 h; series mostly up to 28.7 µM
# Procedure, shortened: as §1
# W2 = assay: as above; conditions: P. falciparum in erythrocytes, SYBR Green DNA, 72 h; series mostly up to 28.7 µM
# Procedure, shortened: as §1
# KB-3-1 = assay: Cytotoxic Profiling of Annotated Libraries Using Quantitative High-Throughput Screening (AID 1296008); conditions: Five cell lines viability, CellTiter-Glo ATP luminescence, 48-72 h; max response: stronger effect = lower value
# Procedure, shortened: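 Cells exposed to compounds for 48 or 72 hr at 37 degrees Celsius. Viability read as ATP-coupled luminescence with CellTiter-Glo after 10 min at room temperature.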
# Further: nearly all actives have a fitted effect of over 60% in size.
# Potency means the concentration at half of the fitted maximal effect.
SMILES,Potency (TAB113),Potency (TAB165),Potency (W2),Potency (KB-3-1),max response (KB-3-1)
C#CCOc1ccc2c(C)cc(=O)oc2c1,inactive,inactive,–,–,–
O=C(Nc1cccc(C(F)(F)F)c1)c1cc(Br)cc(Br)c1O,12.6 µM (active),14.1 µM (active),6.75 µM (active),16.4 µM (active),–
CC[C@@]1(O)C(=O)OCc2c1cc1n(c2=O)Cc2cc3c([N+](=O)[O-])cccc3nc2-1,5.62 µM (active),3.98 µM (active),4.78 µM (active),–,–
CO[C@H]1C[C@@H]2CC[C@@H](C)[C@@](O)(O2)C(=O)C(=O)N2CCCC[C@H]2C(=O)O[C@H]([C@H](C)C[C@@H]2CC[C@@H](OCCO)[C@H](OC)C2)CC(=O)[C@H](C)/C=C(\C)[C@@H](O)[C@@H](OC)C(=O)[C@H](C)C[C@H](C)/C=C/C=C/C=C/1C,1.12 µM (active),1.12 µM (active),0.757 µM (active),–,-27.1%
COC(=O)[C@H]1[C@H]2CC3c4[nH]c5ccccc5c4CCN3C[C@@H]2CC[C@@H]1O (some centres undefined),inactive,inactive,–,–,–
Nc1c(N=Nc2ccc(-c3ccc(N=Nc4cc(S(=O)(=O)O)c5ccccc5c4N)cc3)cc2)cc(S(=O)(=O)O)c2ccccc12,inactive,inactive,inactive,–,-9%
CC1=CCC(C(C)(C)O)CC1 (centres undefined),inactive,inactive,inactive,–,–
CN=C(NC#N)Nc1ccc(C2=NNC(=O)C[C@@H]2C)cc1,inactive,inactive,–,–,–
O=C(O)c1cc(O)c2c(c1)[O][Bi][O]2,inactive,inactive,inactive,–,2%
CC(C)N=c1cc2n(-c3ccc(Cl)cc3)c3ccccc3nc-2cc1Nc1ccc(Cl)cc1,inactive,inactive,–,–,6.76%
O=C(COc1ccc(Cl)cc1)OCCNC12CC3CC(CC(C3)C1)C2,inactive,inactive,–,–,–
CCCCCC(CC)COC(=O)CC(C(=O)OCC(CC)CCCC)S(=O)(=O)O (centres undefined),inactive,inactive,–,–,–
IC(I)I,inactive,inactive,inactive,–,9.13%
CCOc1ccc2c(c1)C(C)=CC(C)(C)N2,inactive,inactive,inactive,–,-2.71%
O=S(=O)(O)c1ccc2c(N=Nc3ccc(S(=O)(=O)O)c4ccccc34)c(O)c(S(=O)(=O)O)cc2c1,inactive,inactive,inactive,–,–
COC(C(=O)C(O)C(C)O)C1Cc2cc3cc(OC4CC(OC5CC(O)C(O)C(C)O5)C(O)C(C)O4)c(C)c(O)c3c(O)c2C(=O)C1OC1CC(OC2CC(OC3CC(C)(O)C(O)C(C)O3)C(O)C(C)O2)C(O)C(C)O1 (centres undefined),0.141 µM (active),0.141 µM (active),0.426 µM (active),1.46 µM (active),–
COCC(=O)Nc1cc(Sc2ccccc2)ccc1N=C(NC(=O)OC)NC(=O)OC,inactive,inactive,–,–,–
C[C@H]1C[C@H]2[C@@H]3CCC4=CC(=O)C=C[C@]4(C)[C@@]3(F)[C@@H](O)C[C@]2(C)[C@@]1(O)C(=O)CO,inactive,inactive,inactive,–,–
CC(=O)Oc1cc(C)c(OC(C)=O)c2ccccc12,–,12.6 µM (active),5.36 µM (active),–,4.15%
CCCCCCCC(=O)O,inactive,inactive,inactive,–,-16.7%
CC1=C(/C=C/C(C)=C/C=C/C(C)=C/C=C/C=C(C)/C=C/C=C(C)/C=C/C2=C(C)CCCC2(C)C)C(C)(C)CCC1,inactive,inactive,inactive,–,-7.35%
CC(O)CO (centres undefined),inactive,inactive,inactive,–,-18.9%
Nc1c(Br)cc(Br)cc1CNC1CCC(O)CC1 (centres undefined),inactive,inactive,–,–,–
O=C(O)CCC(=O)C(=O)O,inactive,–,inactive,–,-11.9%
Cc1c(C)c2c(c(C)c1O)CC[C@@](C)(CCC[C@H](C)CCC[C@H](C)CCCC(C)C)O2,inactive,inactive,inactive,–,4.35% and -16.8%
